Reference: PubChem BioAssay (NCATS)
“And” between values parts separate entries of the source, which are not always exact repeats. Equal entries are not always repeated. Records with an inconclusive call do not appear. Some compounds were tested as several samples or in several runs, with calls that do not always agree. The source made the active and inactive calls. Calls come from the whole dose curve; as a rule, active = well fitted curve in the direction sought with a large enough effect; inconclusive = small, poorly fitted or top-dose-only effect, or another doubt; inactive = no such curve, though single readings can be large; an effect the other way counts as inactive or inconclusive.

Assays:
[1] = system: HACAT; assay: qHTS assay to identify novel small-molecules to repurpose for Merkel cell carcinoma treatment (AID 1296009); details: MCC and control cell lines, CellTiter-Glo viability, 72 h; series mostly up to 44.8 µM; note: nearly all actives have a fitted effect of over 60% in size
Procedure, shortened: (§1)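 Cell viability measured by CellTiter-Glo following 72 hr compound treatment at 37 degree celsius, with NPC and MIPE libraries tested in 8- and 11-point concentration series.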

[2] = system: MCC-13; assay: as above; details: MCC and control cell lines, CellTiter-Glo viability, 72 h; series mostly up to 46 µM
Procedure, shortened: as §1

[3] = system: MCC-26; assay: as above; details: MCC and control cell lines, CellTiter-Glo viability, 72 h; series mostly up to 46 µM
Procedure, shortened: as §1

[4] = system: MKL-1; assay: as above; details: MCC and control cell lines, CellTiter-Glo viability, 72 h; series mostly up to 46 µM
Procedure, shortened: as §1

[5] = system: MKL-2; assay: as above; details: MCC and control cell lines, CellTiter-Glo viability, 72 h; series mostly up to 46 µM
Procedure, shortened: as §1

[6] = system: UISO; assay: as above; details: MCC and control cell lines, CellTiter-Glo viability, 72 h; series mostly up to 46 µM
Procedure, shortened: as §1

[7] = system: WaGa; assay: as above; details: MCC and control cell lines, CellTiter-Glo viability, 72 h; series mostly up to 46 µM
Procedure, shortened: as §1

[8] = system: C33A; assay: Primary qHTS to identify gynecologic anti-cancer compounds using libraries of approved drugs and bioactive compounds (AID 1345084); details: Gynecologic cancer cell panel viability, ATPlite luminescence, 48 h; series mostly up to 57.5 µM; note: nearly all actives have a fitted effect of over 55% in size
Procedure, shortened: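 Cell viability after 48 h drug treatment, ATPlite luminescence readout; five doses.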

[9] = system: NIH3T3; assay: qHTS assay to identify novel small-molecules to repurpose for Merkel cell carcinoma treatment (AID 1296009); details: MCC and control cell lines, CellTiter-Glo viability, 72 h; series mostly up to 44.8 µM; note: nearly all actives have a fitted effect of over 60% in size
Procedure, shortened: as §1

[10] = system: HEK293T; assay: as above; details: MCC and control cell lines, CellTiter-Glo viability, 72 h; at 44.8 µM (top of the series) unless noted
Procedure, shortened: as §1

Measured: Potency
Potency is the fitted concentration of half-maximal effect.

Cc1ccc(-c2cc(C(F)(F)F)nn2-c2ccc(S(N)(=O)=O)cc2)cc1
inactive: [1] | [2] | [3] | [4] | [5] | [6] | [7] | [8]

Clc1ccc2c(c1)C(N1CCNCC1)=Nc1ccccc1O2
inactive: [1] | [2] | [4] | [5] | [6] | [7] | [8]

CCOC(=O)Nc1ccc(NCc2ccc(F)cc2)nc1N
inactive: [2] | [3] | [4] | [5] | [9] | [6]
21.1 µM (active) and inactive: [7]

NCCCCCC(=O)O
inactive: [1] | [2] | [3] | [4] | [5] | [6] | [7] | [8]

CN(C)CCC=C1c2ccccc2C=Cc2ccccc21
inactive: [1] | [2] | [4] | [6] | [7] | [8]

O=c1c(-c2ccc(O)cc2)coc2cc(O)cc(O)c12
inactive and 26.6 µM (active): [7]
inactive: [1] | [2] | [3] | [4] | [5] | [6] | [8]

CC(C(=O)O)c1cccc(C(=O)c2ccccc2)c1 (stereo not drawn)
inactive: [1] | [2] | [4] | [5] | [9] | [6] | [7]

OCCN(CCO)c1nc(N2CCCCC2)c2nc(N(CCO)CCO)nc(N3CCCCC3)c2n1
inactive: [1] | [2] | [3] | [4] | [9] | [6] | [7] | [8]

CC(CCc1ccc(O)cc1)NCCc1ccc(O)c(O)c1 (stereo not drawn)
inactive: [1] | [2] | [3] | [7] | [8]
active: [4] 7.5 µM | [5] 23.5 µM and 11.9 µM

O=C1Cc2cc(CCN3CCN(c4nsc5ccccc45)CC3)c(Cl)cc2N1
inactive: [1] | [2] | [3] | [9] | [8]
active: [5] 11.9 µM and 14.8 µM
15 µM (active) and inactive: [6]

COc1nc(C)nc(Cl)c1NC1=NCCN1
inactive: [1] | [2] | [4] | [5] | [6] | [7] | [8]

C[C@H]1c2cccc(O)c2C(O)=C2C(=O)[C@]3(O)C(O)=C(C(N)=O)C(=O)[C@@H](N(C)C)[C@@H]3[C@@H](O)[C@@H]21
inactive: [1] | [2] | [4] | [5] | [9] | [7] | [8]

Clc1ccc(C(c2ccccc2Cl)C(Cl)Cl)cc1 (stereo not drawn)
inactive: [1] | [2] | [3] | [4] | [5] | [6] | [7] | [8]

COc1ccc(CCN(C)CCCC(C#N)(c2ccc(OC)c(OC)c2)C(C)C)cc1OC (stereo not drawn)
inactive: [1] | [2] | [4] | [5] | [6] | [7] | [8]

CCCNCC(O)COc1ccccc1C(=O)CCc1ccccc1 (stereo not drawn)
inactive: [1] | [2] | [3] | [4] | [5] | [6] | [7] | [8]

COc1ccccc1OCCNCC(O)COc1cccc2[nH]c3ccccc3c12 (stereo not drawn)
inactive: [1] | [2] | [3] | [4] | [6] | [7] | [8]
active: [5] 16.8 µM

CCCCc1oc2ccccc2c1C(=O)c1cc(I)c(OCCN(CC)CC)c(I)c1
active: [5] 13.3 µM
inactive: [1] | [2] | [3] | [6] | [7] | [8]

CC(=O)OCC(CCn1cnc2cnc(N)nc21)COC(C)=O
inactive: [10] | [2] | [4] | [5] | [9] | [6] | [7] | [8]

Cn1cnc2c1c(=O)[nH]c(=O)n2C
inactive: [1] | [2] | [3] | [4] | [5] | [6] | [7] | [8]

CN1C2CCC1CC(OC(=O)C(CO)c1ccccc1)C2 (stereo not drawn)
inactive: [1] | [2] | [4] | [5] | [6] | [7]

CC(C)NCC(O)COc1ccc(CCOCC2CC2)cc1 (stereo not drawn)
inactive: [1] | [2] | [4] | [5] | [6] | [7] | [8]

Nc1c2c(nc3ccccc13)CCCC2
inactive: [1] | [2] | [4] | [5] | [9] | [6] | [7] | [8]

CN1CCN(CCCN2c3ccccc3Sc3ccc(Cl)cc32)CC1
active: [4] 16.6 µM | [5] 11.8 µM
inactive: [1] | [2] | [6] | [8]

CC(C)(Oc1ccc(C2CC2(Cl)Cl)cc1)C(=O)O (stereo not drawn)
inactive: [1] | [2] | [4] | [5] | [9] | [6] | [7] | [8]

CC1(CN2CCC(n3c(=O)[nH]c4ccccc43)CC2)OCc2ccccc2-n2cccc21 (stereo not drawn)
inactive: [1] | [2] | [4] | [5] | [6] | [7] | [8]

CN(C)CCCN1c2ccccc2CCc2ccc(Cl)cc21
inactive: [1] | [2] | [4] | [8]
active: [5] 18.7 µM | [7] 18.7 µM

Cn1ccc2cc3c(cc21)CCN3C(=O)Nc1cccnc1
inactive: [10] | [2] | [3] | [4] | [5] | [9] | [6] | [7] | [8]

COc1cc2c(c(OC)c1OC)-c1ccc(OC)c(=O)cc1[C@@H](NC(C)=O)CC2
inactive: [5] | [6] | [7]
active: [2] 11.8 nM

Cc1cn([C@H]2C=C[C@@H](CO)O2)c(=O)[nH]c1=O
inactive: [2] | [3] | [4] | [5] | [6] | [7] | [8]

CCOC(=O)c1ncn2c1CN(C)C(=O)c1cc(F)ccc1-2
inactive: [8]

C[C@@H]1CC(=O)NN=C1c1ccc(NN=C(C#N)C#N)cc1
inactive: [2] | [3] | [4] | [8]
active: [5] 8.41 µM and 7.5 µM | [6] 21.1 µM
23.7 µM (active) and inactive: [7]

CCC1(c2ccccc2)C(=O)NCNC1=O
inactive: [8]

O=C(c1ccc(F)cc1)C1CCN(CCn2c(=O)[nH]c3ccccc3c2=O)CC1
inactive: [2] | [3] | [4] | [5] | [9] | [6] | [7] | [8]

CN1CCN(C2=Nc3cc(Cl)ccc3Nc3ccccc32)CC1
inactive: [2] | [4] | [5] | [9] | [6] | [7] | [8]

CC(C)NCC(O)c1ccc(O)c(O)c1 (stereo not drawn)
inactive: [2] | [8]
active: [4] 8.41 µM | [5] 7.43 µM and 18.8 µM | [7] 3.32 µM and 18.8 µM

COc1cc2nc(N(C)CCCNC(=O)C3CCCO3)nc(N)c2cc1OC (stereo not drawn)
inactive: [2] | [3] | [4] | [5] | [9] | [6] | [7] | [8]

O=C(C1CCCCC1)N1CC(=O)N2CCc3ccccc3C2C1 (stereo not drawn)
inactive: [8]

CC#C[C@]1(O)CC[C@H]2[C@@H]3CCC4=CC(=O)CCC4=C3[C@@H](c3ccc(N(C)C)cc3)C[C@@]21C
active: [5] 21.1 µM and 93.5 nM | [6] 2.96 µM
inactive: [2] | [3] | [8]
inactive and 105 nM (active): [4]

O=C(Nc1ccc([N+](=O)[O-])cc1Cl)c1cc(Cl)ccc1O
active: [6] 3.26 µM | [7] 4.61 µM | [8] 2.51 µM

CC(COc1ccccc1)N(CCCl)Cc1ccccc1 (stereo not drawn)
inactive: [8]

CC12CC3CC(C)(C1)CC(N)(C3)C2
3.72 µM (active) and inactive: [7]
inactive: [2] | [4] | [5] | [6] | [8]

NC(=O)NO
inactive and 4.69 µM (active): [6]
inactive and 2.96 µM (active): [2]
inactive: [4] | [7] | [8]
inactive and 372 nM (active): [5]
inactive and 10.5 µM (active): [3]

COC(=O)Nc1nc2ccc(C(=O)c3cccs3)cc2[nH]1
active: [2] 148 nM and 266 nM | [3] 132 nM | [6] 0.0235 µM | [8] 1 µM

Clc1ccccc1C(c1ccccc1)(c1ccccc1)n1ccnc1
23.7 µM (active) and inactive: [7]
inactive: [2] | [3] | [4] | [5] | [6]

COc1cc2nc(N3CCN(C(=O)c4ccco4)CC3)nc(N)c2cc1OC
inactive: [2] | [8]
active: [4] 29.6 µM | [5] 16.6 µM | [7] 20.9 µM

Cn1c(=O)c2[nH]cnc2n(C)c1=O
inactive: [8]

Nc1nc2c(ncn2COC(CO)CO)c(=O)[nH]1
inactive and 7.43 µM (active): [5]
inactive and 18.7 µM (active): [6]
inactive and 20.9 µM (active): [2]
inactive: [3] | [4] | [7] | [8]

COc1ccccc1N1CCN(CC(O)COc2cccc3ccccc23)CC1 (stereo not drawn)
active: [8] 8.91 µM
inactive: [2] | [4] | [5] | [6] | [7]

CS(=O)(=O)Nc1ccc([N+](=O)[O-])cc1Oc1ccccc1
inactive and 14.8 µM (active): [5]
inactive: [2] | [3] | [4] | [6] | [7] | [8]

CS(=O)(=O)CCNCc1ccc(-c2ccc3ncnc(Nc4ccc(OCc5cccc(F)c5)c(Cl)c4)c3c2)o1
inactive: [2] | [4] | [6] | [8]
inactive and 16.8 µM (active): [7]
active: [5] 11.9 µM

Cn1c(=O)c2c(ncn2C)n(C)c1=O
inactive: [2] | [4] | [5] | [6] | [7] | [8]

OCCN1CCN(CCCN2c3ccccc3Sc3ccc(C(F)(F)F)cc32)CC1
inactive: [2] | [3] | [6] | [8]
active: [4] 21.1 µM | [5] 20.9 µM and 21.1 µM | [7] 20.9 µM

CC[C@@]1(O)C(=O)OCc2c1cc1n(c2=O)Cc2cc3c(CN(C)C)c(O)ccc3nc2-1
active: [2] 94.4 nM and 132 nM | [3] 94.4 nM and 418 nM | [4] 21.1 nM and 93.5 nM | [5] 4.2 nM and 13.2 nM | [6] 237 nM and 46.9 nM | [7] 3.8 nM and 26.4 nM | [8] 2.51 µM and 7.08 µM

CN1C(C(=O)Nc2ccccn2)=C(O)c2ccccc2S1(=O)=O
inactive: [2] | [5] | [6] | [8]
inactive and 16.6 µM (active): [7]
inactive and 10.5 µM (active): [4]

CN(Cc1cnc2nc(N)nc(N)c2n1)c1ccc(C(=O)N[C@@H](CCC(=O)O)C(=O)O)cc1
active: [4] 10.5 µM
inactive: [5]

O=c1[nH]cc(F)c(=O)[nH]1
active: [7] 10.5 µM
inactive: [2] | [4] | [5]

O=C1c2c(O)ccc(O)c2C(=O)c2c(NCCNCCO)ccc(NCCNCCO)c21
active: [2] 935 nM and 750 nM | [3] 1.87 µM and 596 nM | [4] 105 nM and 6 nM | [5] 0.006 µM | [6] 526 nM and 668 nM | [7] 74.3 nM and 4.7 nM | [8] 2.51 µM

CN(C)c1nc(N(C)C)nc(N(C)C)n1
inactive: [2] | [3] | [4] | [5] | [6] | [7] | [8]
